EBV LMP1 NFkB = Epstein-Barr LMP1 NF-kappaB reporter inhibition; LMP1-induced NF-kappaB luciferase reporter cells, luminescence; hit rate 0.69% among 350,000; inhibition, % at 12.5 µM; in the data active means inhibition above about 41%;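 further: 0% = neutral control wells and 100% = reference inhibitor control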
TWEAK Fn14 block = blocks TWEAK-Fn14 interaction in a reporter cell assay; TWEAK-stimulated Fn14 reporter cells, luciferase luminescence, 8 h; inhibition, % at 10 µM; hit rate 2% among 360,000; AID 1159606; in the data active means inhibition above about 50%
HIF-2a block = inhibitors of HIF-2a. 786-0 RCC cells HIF-2a reporter, luciferase luminescence, overnight. inhibition, % at 18.8 µM. hit rate 0.72% among 360,000. AID 624352;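 active means inhibition of the luminescence signal of 40% or more relative to plate controls, in a single-dose primary screen at 18.75 µM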
TRPM1 prom inh = reduces MITF-dependent TRPM1 promoter luciferase signal; AID 488899; hit rate 0.83% among 330,000; SK-MEL-5 TRPM1 promoter luciferase, 24 h; inhibition, % at 12.5 µM;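 active means mean inhibition across replicates of 60% or more, whatever share of single replicates reaches that level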
Shn3 inh set2 = inhibitors of Schnurri-3 3'UTR reporter in osteoblasts; Clone20 osteoblast Shn3 3'UTR firefly luciferase, 24 h; inhibition, % at 12.5 µM; hit rate 0.52% among 360,000;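 active means mean inhibition of at least 75% with every replicate also reaching 75%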;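 further: 0% = median of neutral control wells and 100% = pilot-screen positive control compound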
TROY signal inh = blocks TROY-dependent signaling in reporter cells; Q293 LMP1-TROYcd NF-kB luciferase reporter, 4 h; inhibition, % at 10 µM; hit rate 0.98% among 360,000; AID 1347056;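 active means compounds whose plate-normalised and pattern-corrected inhibition of the luciferase reporter signal at the single screening dose is 50% or more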
* = called active by the depositor; nt = not tested or not shown. Hits are enriched below; roughly 3.4% of the tested compounds scored in any of these assays.

SMILES	EBV LMP1 NFkB	TWEAK Fn14 block	HIF-2a block	TRPM1 prom inh	Shn3 inh set2	TROY signal inh
Cc1csc(NC(=O)c2cc3c(s2)CCC3)n1	-29.6	68.0*	-91.8	-16.2	-0.1	-46.7
COc1cccc(C(C(=O)NC2CCCC2)N(C(=O)c2csnn2)C2CC2)c1 (centres undefined)	1.4	20.6	8.4	-2.7	1.3	12.8
COc1cc(C2C3=C(COC3=O)Oc3cc4c(cc32)OCO4)cc(OC)c1OC(C)=O (centres undefined)	5.4	-18.8	13.8	55.2	15.1	12.1
COc1ccc(S(=O)(=O)N2CCOCC2)cc1Cl	10.2	11.0	5.8	0.0	-1.2	-0.9
COc1ccc2cc3cc(C(=O)Nc4ccccc4N4CCN(C)CC4)oc3nc2c1	0.1	33.9	54.7*	66.3*	14.2	-11.7
Cn1c(CC(=O)Nc2ccccc2F)nnc1SCC(=O)NC1=NCCS1	-8.6	53.1*	0.8	5.9	-1.8	4.8
Cc1ccc(NC(=O)CSc2ncnc3ccccc23)cc1S(=O)(=O)N1CCOCC1	12.6	70.8*	28.8	13.2	8.7	53.5*
O=C(Nc1ccccc1C(=O)Nc1nnc(C(F)(F)F)s1)c1ccccc1	8.4	86.8*	-11.8	-0.7	55.6	58.6*
Cn1cc([N+](=O)[O-])c(C(=O)NC2CCCC2)n1	-1.8	-2.4	7.4	8.7	-1.4	12.7
CCOc1ccc(NC(=O)Nc2cccc(C(=O)O)c2)cc1	81.3*	22.7	87.7*	93.6*	79.2	-53.4
CC(=O)Nc1ccc(NC(=O)CSc2nnc(NC(=O)c3ccccc3F)s2)cc1	8.0	12.1	-139.4	nt	-77.2	-65.8
O=C(COc1ccc(Br)cc1)NNC(=O)c1ccc(-n2cncn2)c([N+](=O)[O-])c1	-1.5	11.7	0.3	7.7	-6.7	-9.9
COc1ccccc1/C=N\NC(=O)c1c(C)nc2ccc(Cl)cn12	1.3	14.9	15.6	-4.3	8.5	-1.4
CCOc1ccccc1C(=O)NC1CC2CCCC(C1)N2Cc1nnnn1Cc1ccco1 (centres undefined)	57.2*	-8.2	3.2	-0.6	33.8	-4.1
CC(C)CC(NC(=O)c1ccco1)C(=O)Nc1ccc2c(c1)OCCO2 (centres undefined)	-9.7	76.1*	6.7	6.6	23.3	43.0
COC(=O)c1sc2ccccc2c1NC(=O)c1ccc(S(=O)(=O)N2CC(C)CC(C)C2)cc1 (centres undefined)	10.2	-12.0	-3.2	-2.1	5.5	-23.8
COc1ccc(C(=O)C(CCC(CNC(C)(C)C)C(=O)c2ccc(OC)cc2)CNC(C)(C)C)cc1 (centres undefined)	8.6	16.9	45.0*	95.4*	4.7	-0.3
O=C(C[n+]1cc(-c2ccccc2)n2c1CCC2)Nc1nc(-c2ccccc2)cs1	1.2	2.8	-67.0	6.6	2.7	8.2
CC(C)(C)n1cnc2cc(NCc3ccc(Br)cc3)ccc21	-29.8	5.2	-248.8	-68.5	-46.4	-14.2
O=C1Nc2cc(C(=O)NCCCN3CCCC3)ccc2S/C1=C\c1ccccc1	-5.5	-9.0	-4.1	96.0*	-24.6	-18.2
CC1CCN(CCOc2ccc(C(=O)c3ccccc3)cc2)CC1	79.5*	4.2	4.6	2.8	14.1	4.3
Cc1nc(=S)c2c([nH]1)-c1ccccc1CC21CCCCC1	20.3	75.4*	11.1	42.4	13.3	-5.3
CC(=O)NC(c1ccc(F)c(F)c1)c1nc(-c2ccncc2)cs1 (centres undefined)	nt	2.9	8.6	nt	33.5	-4.4
CC(=O)N1c2ccc(S(=O)(=O)NCCC(=O)Nc3ccc(F)cc3C)cc2CC1C (centres undefined)	-8.2	-14.0	0.7	7.9	2.0	13.8
O=C(COc1ccccc1)OCC(=O)N1CCCc2ccccc21	1.5	0.2	11.2	4.0	-5.1	59.8*
SMILES	EBV LMP1 NFkB	TWEAK Fn14 block	HIF-2a block	TRPM1 prom inh	Shn3 inh set2	TROY signal inh
CCC(=O)NC(=S)Nc1ccc(NC(=O)c2cccnc2)cc1	0.6	72.2*	-32.9	3.3	-2.4	1.2
CN1C(=O)NC(c2ccccc2)C2=C1CN(c1ccc3ccccc3c1)C2=O (centres undefined)	-10.1	33.9	-25.8	2.7	-2.8	53.1*
Cc1cc(C)c(NC(=S)N2CCN(c3ccc([N+](=O)[O-])cn3)CC2)cc1C	13.5	-7.3	-2.6	nt	13.0	19.9
O=C(c1cc(=O)c2ccccc2o1)N1CCCc2ccccc21	-9.0	51.7*	-33.2	1.7	-13.6	27.9
Cc1nc(Cl)c(N=Cc2cccc([N+](=O)[O-])c2)c(Cl)n1	2.0	8.6	5.1	6.2	-3.5	-15.4
Cc1ccccc1OCC(=O)Nc1cccc(C(=O)O)c1	77.4*	59.0*	91.6*	91.9*	55.7	17.5
Cc1ccc(C2=NNC(=Nc3ccc(F)cc3)SC2)cc1	-23.8	22.0	-200.4	-19.8	-37.9	-11.9
Cc1ccc(CNC(=O)c2ccc(N3CCC4(CC3)CC(c3ccccc3)=NO4)c([N+](=O)[O-])c2)cc1	77.8*	-3.4	10.1	20.5	57.4	11.8
COc1ccc(NC(=S)NC(=O)c2cccnc2)cc1	-11.8	-24.6	-33.3	-4.5	-7.9	-5.7
Cc1cc(F)ccc1S(=O)(=O)Nc1ccccc1C(=O)NC1CCN(Cc2ccccc2)CC1	-6.4	16.8	-0.7	5.1	6.5	34.3
O=C(Nc1ccc(S(=O)(=O)N2CCOCC2)cc1)c1cc(-c2cc(Cl)ccc2O)n[nH]1	-4.8	90.6*	-3.3	10.8	40.3	69.4*
O=C(CN1C(=O)CCOc2ccccc21)Nc1ccc(Cl)c(S(=O)(=O)N2CCOCC2)c1	42.2*	-16.8	13.7	3.6	-9.3	-1.9
CCCCn1c(NC(C)=O)c(C#N)c2nc3ccccc3nc21	-12.2	-1.1	37.5	-8.7	-11.9	11.6
COc1cc(S(=O)(=O)NC2CCCC2)ccc1F	2.2	4.0	18.5	-1.6	-22.1	23.6
CC(C)C1Nc2c(O)cc(Cl)c([N+](=O)[O-])c2C2C=CCC21 (centres undefined)	17.7	26.7	-1.5	17.6	13.2	58.1*
c1nc(CCO[C@H]2CCCCO2)cc2cc3c(cc12)OCO3	38.6	92.1*	19.1	6.6	17.7	60.4*
CC(Nc1nc(-c2ccc(Cl)cc2)cs1)c1nc2cc(Cl)c(N3CCCCC3)cc2n1CCOCCO (centres undefined)	7.4	53.9*	0.5	6.8	27.2	40.0
CC(=O)NC12CC3CC(C1)CC(C(=O)Nc1nc4ccc(S(C)(=O)=O)cc4s1)(C3)C2	-3.1	-2.0	5.1	9.7	1.4	-26.6
CC1(c2nnnn2-c2ccc3c(c2)OCCO3)CCC(=O)N1CCc1ccccc1F (centres undefined)	nt	68.3*	12.7	nt	nt	37.1
N/C(=N\OC(=O)c1ccc(Cl)cc1)c1[nH]ncc1Br	-25.0	64.8*	-112.5	-58.7	-24.3	18.3
O=C(Nc1ccc(F)cc1)Nc1nnc(-c2ccncc2)s1	-7.9	43.7	-43.3	-15.2	-5.5	13.9
CSc1nc2ccc(S(=O)(=O)N3CCCC3)cc2s1	-4.0	-7.7	-0.8	6.2	8.5	27.2
COC(=O)c1[nH]c2cccc(Cl)c2c1NC(=O)CN(C)C1CCCCC1	3.3	94.8*	21.8	11.3	-3.8	-2.2

High-throughput results deposited in PubChem by several laboratories.
